# Experimental data: PubChem BioAssay AID1159580 (chemical genetic matrix, 2015)
# The campaign covered roughly 5,500 compounds. About 2,000 (36%) were called active. Inconclusive results (about 18%) are left out. Some of the results follow. Unmarked numbers belong to inactive results. Cut-off read from the data, not from the text of the source: active = normalized growth mostly below about 0.91 (no sharp cut-off); inconclusive = no clear call, values can overlap the other calls; inactive = mostly above about 0.92.
# Assay: chemical genetic growth profiling, strain panel (AID 1159580);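 note: tested at 20 µM; growth read once vehicle control cultures reached saturation at 30 °C; 1 = growth at the plate median or of vehicle wells; lower values mean less growth of the strain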
# Settings: growth OD
structure (smiles),measurement,setting,value
COc1ccc2c(c1)CCC(c1ccccc1)=C2c1ccc(OCCN2CCCC2)cc1,normalized growth,"S. cerevisiae deletion strains, locus YBR021W, strain FUR4, active compounds read low",0.239 (active)
same,normalized growth,"S. cerevisiae deletion strains, locus YBR229C, strain ROT2, active compounds read low",0.946
same,normalized growth,"S. cerevisiae deletion strains, locus YCL029C, strain bik1, active compounds read low",0.549 (active)
same,normalized growth,"S. cerevisiae deletion strains, locus YDL035C, strain GPR1, active compounds read low",0.638 (active)
same,normalized growth,"S. cerevisiae deletion strains, locus YDL074C, strain BRE1, active compounds read low",0.511 (active)
same,normalized growth,"S. cerevisiae deletion strains, locus YDL101C, strain DUN1, active compounds read low",0.329 (active)
same,normalized growth,"S. cerevisiae deletion strains, locus YDL134C, strain PPH21, active compounds read low",0.407 (active)
same,normalized growth,"S. cerevisiae deletion strains, locus YDL185W, strain tfp1, active compounds read low",0.972
same,normalized growth,"S. cerevisiae deletion strains, locus YDL192W, strain arf1, active compounds read low",0.095 (active)
same,normalized growth,"S. cerevisiae deletion strains, locus YDR101C, strain arx1, active compounds read low",0.675 (active)
same,normalized growth,"S. cerevisiae deletion strains, locus YDR162C, strain NBP2, active compounds read low",0.174 (active)
same,normalized growth,"S. cerevisiae deletion strains, locus YDR318W, strain mcm21, active compounds read low",0.382 (active)
same,normalized growth,"S. cerevisiae deletion strains, locus YDR388W, active compounds read low",0.181 (active)
same,normalized growth,"S. cerevisiae deletion strains, locus YDR502C, strain sam2, active compounds read low",0.405 (active)
same,normalized growth,"S. cerevisiae deletion strains, locus YER110C, active compounds read low",0.863 (active)
same,normalized growth,"S. cerevisiae deletion strains, locus YER155C, strain BEM2, active compounds read low",0.961
same,normalized growth,"S. cerevisiae deletion strains, locus YER167W, strain BCK2, active compounds read low",0.85 (active)
same,normalized growth,"S. cerevisiae deletion strains, locus YGL078C, strain dbp3, active compounds read low",0.973
same,normalized growth,"S. cerevisiae deletion strains, locus YGL086W, strain mad1, active compounds read low",0.28 (active)
same,normalized growth,"S. cerevisiae deletion strains, locus YGL248W, strain PDE1, active compounds read low",0.465 (active)
same,normalized growth,"S. cerevisiae deletion strains, locus YGR078C, strain PAC10, active compounds read low",0.852
same,normalized growth,"S. cerevisiae deletion strains, locus YGR135W, strain pre9, active compounds read low",0.408 (active)
same,normalized growth,"S. cerevisiae deletion strains, locus YGR252W, strain gcn5, active compounds read low",0.251 (active)
same,normalized growth,"S. cerevisiae deletion strains, locus YHR079C, strain IRE1 (second series), active compounds read low",0.617 (active)
same,normalized growth,"S. cerevisiae deletion strains, locus YHR094C, strain hxt1, active compounds read low",0.714 (active)
same,normalized growth,"S. cerevisiae deletion strains, locus YHR129C, strain ARP1, active compounds read low",0.674 (active)
same,normalized growth,"S. cerevisiae deletion strains, locus YHR200W, strain rpn10, active compounds read low",0.706 (active)
same,normalized growth,"S. cerevisiae deletion strains, locus YIL066C, strain RNR3, active compounds read low",0.553 (active)
same,normalized growth,"S. cerevisiae deletion strains, locus YIL073C, strain SPO22, active compounds read low",0.3 (active)
same,normalized growth,"S. cerevisiae deletion strains, locus YIL125W, strain kgd1, active compounds read low",0.987
same,normalized growth,"S. cerevisiae deletion strains, locus YIR030C, strain dcg1, active compounds read low",0.513 (active)
same,normalized growth,"S. cerevisiae deletion strains, locus YJL095W, strain BCK1, active compounds read low",0.138 (active)
same,normalized growth,"S. cerevisiae deletion strains, locus YJL134W, strain LCB3, active compounds read low",1.01
same,normalized growth,"S. cerevisiae deletion strains, locus YJL168C, strain set2, active compounds read low",0.409 (active)
same,normalized growth,"S. cerevisiae deletion strains, locus YJL187C, strain SWE1 (second series), active compounds read low",0.367 (active)
same,normalized growth,"S. cerevisiae deletion strains, locus YJR075W, strain HOC1, active compounds read low",0.593 (active)
same,normalized growth,"S. cerevisiae deletion strains, locus YKL009W, strain mrt4, active compounds read low",0.925
same,normalized growth,"S. cerevisiae deletion strains, locus YKL068W, active compounds read low",0.994
same,normalized growth,"S. cerevisiae deletion strains, locus YKL085W, strain MDH1 (second series), active compounds read low",0.976
same,normalized growth,"S. cerevisiae deletion strains, locus YKL085W, strain MDH1, active compounds read low",0.976
same,normalized growth,"S. cerevisiae deletion strains, locus YKL190W, strain CNB1, active compounds read low",0.524 (active)
same,normalized growth,"S. cerevisiae deletion strains, locus YKR001C, strain vps1, active compounds read low",0.0705 (active)
same,normalized growth,"S. cerevisiae deletion strains, locus YLR039C, strain RIC1, active compounds read low",1.37 [resistant] (active)
same,normalized growth,"S. cerevisiae deletion strains, locus YLR058C, strain SHM2, active compounds read low",0.446 (active)
same,normalized growth,"S. cerevisiae deletion strains, locus YLR102C, strain apc9, active compounds read low",0.683 (active)
same,normalized growth,"S. cerevisiae deletion strains, locus YLR262C, strain YPT6, active compounds read low",1.16
same,normalized growth,"S. cerevisiae deletion strains, locus YLR268W, strain sec22, active compounds read low",0.415 (active)
same,normalized growth,"S. cerevisiae deletion strains, locus YLR342W, strain FKS1 (second series), active compounds read low",0.348 (active)
same,normalized growth,"S. cerevisiae deletion strains, locus YLR371W, strain rom2, active compounds read low",0.355 (active)
same,normalized growth,"S. cerevisiae deletion strains, locus YLR418C, strain cdc73, active compounds read low",0.295 (active)
same,normalized growth,"S. cerevisiae deletion strains, locus YML016C, strain PPZ1, active compounds read low",0.491 (active)
same,normalized growth,"S. cerevisiae deletion strains, locus YML032C, strain rad52, active compounds read low",0.492 (active)
same,normalized growth,"S. cerevisiae deletion strains, locus YML124C, strain tub3, active compounds read low",0.672 (active)
same,normalized growth,"S. cerevisiae deletion strains, locus YMR078C, strain ctf18, active compounds read low",0.979
same,normalized growth,"S. cerevisiae deletion strains, locus YMR223W, strain ubp8, active compounds read low",0.478 (active)
same,normalized growth,"S. cerevisiae deletion strains, locus YMR307W, strain GAS1, active compounds read low",0.764
same,normalized growth,"S. cerevisiae deletion strains, locus YNL067W, strain RPL9B, active compounds read low",0.825 (active)
same,normalized growth,"S. cerevisiae deletion strains, locus YNL233W, strain BNI4, active compounds read low",0.423 (active)
same,normalized growth,"S. cerevisiae deletion strains, locus YNL250W, strain rad50, active compounds read low",0.953
same,normalized growth,"S. cerevisiae deletion strains, locus YNL271C, strain bni1, active compounds read low",0.992
same,normalized growth,"S. cerevisiae deletion strains, locus YNL298W, strain CLA4, active compounds read low",0.957
same,normalized growth,"S. cerevisiae deletion strains, locus YNL307C, strain MCK1, active compounds read low",0.258 (active)
same,normalized growth,"S. cerevisiae deletion strains, locus YNL322C, strain KRE1, active compounds read low",0.796 (active)
same,normalized growth,"S. cerevisiae deletion strains, locus YNR052C, strain pop2, active compounds read low",0.136 (active)
same,normalized growth,"S. cerevisiae deletion strains, locus YOL006C, strain TOP1, active compounds read low",0.323 (active)
same,normalized growth,"S. cerevisiae deletion strains, locus YOL012C, strain htz1",0.17 (active)
same,normalized growth,"S. cerevisiae deletion strains, locus YOL147C, strain pex11, active compounds read low",0.445 (active)
same,normalized growth,"S. cerevisiae deletion strains, locus YOR061W, strain CKA2, active compounds read low",0.206 (active)
same,normalized growth,"S. cerevisiae deletion strains, locus YOR069W, strain VPS5, active compounds read low",0.859 (active)
same,normalized growth,"S. cerevisiae deletion strains, locus YOR136W, strain idh2, active compounds read low",0.734 (active)
same,normalized growth,"S. cerevisiae deletion strains, locus YOR144C, strain elg1, active compounds read low",0.813 (active)
same,normalized growth,"S. cerevisiae deletion strains, locus YOR184W, strain ser1, active compounds read low",0.522 (active)
same,normalized growth,"S. cerevisiae deletion strains, locus YOR316C, strain cot1, active compounds read low",0.794 (active)
same,normalized growth,"S. cerevisiae deletion strains, locus YPR119W, strain clb2, active compounds read low",0.774 (active)
same,normalized growth,"S. cerevisiae deletion strains, locus YPR141C, strain kar3, active compounds read low",0.977
same,normalized growth,"S. cerevisiae deletion strains, locus YPR163C, strain tif3, active compounds read low",0.0746 (active)
same,normalized growth,"S. cerevisiae deletion strains, locus YPR167C, strain met16, active compounds read low",0.633 (active)
same,normalized growth,"S. cerevisiae deletion strains, strain wtn01, active compounds read low",0.274 (active)
same,normalized growth,"S. cerevisiae strains, strain wild type, active compounds read low",0.358 (active)
